Assay outcomes: PubChem, National Center for Advancing Translational Sciences (NCATS)
DT40 TDP1 CPT – qHTS for Inhibitors of human tyrosyl-DNA phosphodiesterase 1 (TDP1): qHTS in cells in presence of CPT | chicken DT40 Tdp1-/-;hTDP1 cells + 20 nM CPT, ATP luminescence, 48 h | Potency, µM (titrated, usually from 46.2 µM), for inactives: at the highest dose activity change, negative = growth inhibition, hits mostly inhibitors | 420,000 compounds, 12% hits | AID 686979, 2013; also: % is scaled to controls: 0 for no effect and ±100 for the full control effect; nearly all actives have a fitted effect of over 55% in size
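Chicken DT40 Tdp1-/- cells stably complemented with human TDP1 were seeded at 400 cells/well in medium containing 20 nM camptothecin, exposed to pin-transferred compounds, and grown at 37 °C for at least 48 hr. Viability was read as ATP luminescence.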
TGFb inhibitor – qHTS for Inhibitors of TGF-b; Potency, µM (top dose mostly 46.1 µM), inactives show at the top dose activity, negative = inhibition, usual class: inhibitors; HepG2 CAGA-GFP TGF-b/SMAD3 reporter, GFP fluorescence, 18 h; TGF-beta stimulated, 500 pg/mL final; 410,000 compounds, 1.2% hits; also: % is scaled to controls: 0 for no effect and ±100 for the full control effect; nearly all actives have a fitted effect of over 65% in size
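Smad-responsive CAGA-GFP expression was quantified in HEPG2 cells exposed to compounds and 500 pg/mL final TGF-beta for 18 h at 37 degrees C; unstimulated wells defined full inhibition.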
HepG2 viability – qHTS for Inhibitors of TGF-b: Cytotox Counterscreen | HepG2 CAGA-GFP viability, ATP luminescence, 18 h | Potency, µM (titrated, usually from 46.1 µM), for inactives: at the highest dose activity change, negative = cytotoxicity, most hits filed as cytotoxic | 410,000 compounds, 0.76% hits | AID 588856, 2011
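HepG2 CAGA-GFP cells (1000/well, DMEM with 1% FBS) received compound, then TGF-beta at 500 pg/mL final, and were incubated 18 hours at 37 degrees C. Viability was read by CellTiter-Glo luminescence. Media-only wells were set as complete cell-killing and DMSO as no toxicity.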
DT40 TDP1 no CPT – qHTS for Inhibitors of human tyrosyl-DNA phosphodiesterase 1 (TDP1): qHTS in cells in absence of CPT. AID 686978, 2013. 420,000 compounds, 15% hits. Potency, µM (doses to about 46.2 µM), inactives show at the top dose activity change, negative = growth inhibition, hits mostly inhibitors. DT40 Tdp1-/- hTDP1 cells, no CPT, ATP luminescence, 48 h; also: % is scaled to controls: 0 for no effect and ±100 for the full control effect; nearly all actives have a fitted effect of over 55% in size
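Stably hTDP1-transfected Tdp1-null chicken DT40 cells were treated with library compounds minus camptothecin and grown for at least 48 hr at 37 °C, after which cellular ATP was quantified by luminescence.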
HT1080 IDH1KD tx – qHTS for induction of synthetic lethality in tumor cells producing 2HG: qHTS for the HT-1080-IDH1KD cell line. HT-1080 IDH1 knockdown viability, ATP luminescence, 48 h. Potency, µM (top dose mostly 46.1 µM), inactives show top-dose activity, negative = toxicity, hits mostly cytotoxic. 360,000 compounds, 2% hits;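 also: 0% = DMSO wells and -100% = cell-free medium wells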
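Viability of IDH1-knockdown HT-1080 fibrosarcoma cells was assessed by CellTiter-Glo after 48 h at 37 °C with titrated compound; concentration-effect curves were classified by fit quality and response size.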
HT1080-NT tox – qHTS for induction of synthetic lethality in tumor cells producing 2HG: qHTS for the HT-1080-NT fibrosarcoma cell line. HT-1080-NT fibrosarcoma viability, CellTiter-Glo ATP luminescence, 48 h. Potency, µM (titrated, usually from 46.1 µM), for the others: at the top dose activity, negative = less viability, hits mostly cytotoxic. 360,000 compounds, 1.6% hits. AID 686970, 2013;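 also: NT is the 2HG producing partner of a matched IDH1 knockdown line; 0% = DMSO-treated cells and -100% = media-only wells without cells; nearly all actives have a fitted effect of over 55% in size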
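Read-out is CellTiter-Glo luminescence after 10 minutes at room temperature, following 48 hours' compound treatment of HT-1080-NT cells (750 cells/well, RPMI, 5% FBS, 37 degrees C).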
An asterisk follows results filed as active; [ ] = dose if it differs, or a comment. This is a sample that favours compounds with a hit; in the whole collection about 17% have one here. Calls follow the shape of the dose curve; as a rule, active = well fitted curve in the direction sought with a large enough effect; inconclusive = small, poorly fitted or top-dose-only effect, or another doubt; inactive = no such curve, though single readings can be large; an effect the other way counts as inactive or inconclusive. Potency is read from the fitted curve at half-maximal effect.

Cc1ccccc1N1Cc2ccccc2C1 was read as DT40 TDP1 CPT inconclusive, TGFb inhibitor 5.5%, HepG2 viability 0.4%, DT40 TDP1 no CPT -27.0%, HT1080 IDH1KD tx 11.3% and HT1080-NT tox 10.8%.
CC(C)NC(=O)N1CC(c2ccccc2)C(c2ccc(Cl)cc2)=N1 (stereo not drawn) was read as DT40 TDP1 CPT 11.6µM*, TGFb inhibitor -13.3%, HepG2 viability -15.9%, DT40 TDP1 no CPT 18.4µM*, HT1080 IDH1KD tx -2.2% and HT1080-NT tox -4.6%.
COc1ccc2cnn(-c3ccc(C)cc3)c(=O)c2c1OC was read as DT40 TDP1 CPT 14.6µM*, TGFb inhibitor 0.0%, HepG2 viability -18.3%, DT40 TDP1 no CPT 20.6µM*, HT1080 IDH1KD tx 13.3%[9.24 µM] and HT1080-NT tox 7.9%.
For CCCC(=O)c1ccc(N2CCN(C(=O)c3ccccc3)CC2)c(F)c1 the results were DT40 TDP1 CPT inconclusive, TGFb inhibitor inconclusive, HepG2 viability -37.5%, DT40 TDP1 no CPT inconclusive, HT1080 IDH1KD tx -6.8% and HT1080-NT tox -1.3%.
`CCOc1cc(-c2ccc(OC(=O)c3ccc(Cl)cc3)c(OC)c2)cc(=O)c2c(C)oc(C)c12` gave DT40 TDP1 CPT 4.61µM*, TGFb inhibitor 0.0%, HepG2 viability -0.7% and DT40 TDP1 no CPT 5.17µM*.
`O=C(COC(=O)C1CCCCC1C(=O)N1CCc2ccccc21)NCc1ccco1` (stereo not drawn) gave DT40 TDP1 CPT -22.7%, TGFb inhibitor -21.6%, HepG2 viability 7.0%, DT40 TDP1 no CPT inconclusive, HT1080 IDH1KD tx 6.1% and HT1080-NT tox 4.0%.
CCCOc1ccc(CNC(=O)C(CC)n2nc(C)c3sc4ccccc4c3c2=O)cc1 (stereo not drawn) was read as DT40 TDP1 CPT 20.6µM*, TGFb inhibitor -0.8%, HepG2 viability -2.1% and DT40 TDP1 no CPT 23.1µM*.
For C/C(=N/NC(=O)OC(C)(C)C)c1ccco1 the results were DT40 TDP1 CPT 5.4%, TGFb inhibitor -3.4%, HepG2 viability -3.1%, DT40 TDP1 no CPT -2.7%, HT1080 IDH1KD tx -8.6% and HT1080-NT tox -8.8%.
`COC(=O)c1ccc(C(=O)Nc2ccc3nc(-c4cccnc4)[nH]c3c2)cc1` gave DT40 TDP1 CPT -15.9%, TGFb inhibitor 0.0%, HepG2 viability -2.9%, DT40 TDP1 no CPT 5.17µM*, HT1080 IDH1KD tx 20.0% and HT1080-NT tox 19.8%.
`Nc1cc(N)cc(-c2nc3ccccc3[nH]2)c1` gave DT40 TDP1 CPT 10.3µM*, TGFb inhibitor -0.6%, HepG2 viability 5.3%, DT40 TDP1 no CPT 18.4µM*, HT1080 IDH1KD tx 4.3% and HT1080-NT tox 2.0%.
`COc1ccc(-c2sc3ccc(N4CCOCC4)cc3c2C#CC2(O)CCCCC2)cc1` gave DT40 TDP1 CPT inconclusive, TGFb inhibitor inconclusive, HepG2 viability -30.6%, DT40 TDP1 no CPT inconclusive, HT1080 IDH1KD tx inconclusive and HT1080-NT tox 20.6µM*.
COc1ccc(CCCc2nc3ccccc3[nH]2)cc1 was read as DT40 TDP1 CPT -20.6%, TGFb inhibitor 0.4%, HepG2 viability -9.9%, DT40 TDP1 no CPT inconclusive, HT1080 IDH1KD tx -2.2% and HT1080-NT tox -0.3%.
CNCCOc1ccccc1-c1ccccc1 was read as DT40 TDP1 CPT -27.7%, TGFb inhibitor 2.4%, HepG2 viability -20.9%, DT40 TDP1 no CPT inconclusive, HT1080 IDH1KD tx 0.4% and HT1080-NT tox -1.3%.
CCOc1ccc(CN2C(=O)C(=O)c3cccc(C)c32)cc1OC was read as DT40 TDP1 CPT inconclusive, TGFb inhibitor inconclusive, HepG2 viability -43.5% and DT40 TDP1 no CPT 1.64µM*.
Screening O=C(CCS(=O)(=O)c1cc(Br)cc2c1N(C(=O)C1CC1)CC2)N1CCN(c2ccc(F)cc2)CC1 returned DT40 TDP1 CPT inconclusive, TGFb inhibitor -27.9%, HepG2 viability 5.5% and DT40 TDP1 no CPT inconclusive.
Screening CCOC(=O)c1c(NC(=O)C2CC(Cl)=CCC2C(=O)O)sc2c1CC(C)(C)OC2 (stereo not drawn) returned DT40 TDP1 CPT 7.6%, TGFb inhibitor -2.6%, HepG2 viability 1.0%, DT40 TDP1 no CPT 1.3%, HT1080 IDH1KD tx 13.5% and HT1080-NT tox -1.3%.
For CCC(=O)N(Cc1ccc(C)cc1)Cc1cc2cc3c(cc2[nH]c1=O)OCO3 the results were DT40 TDP1 CPT -26.7%, TGFb inhibitor inconclusive, HepG2 viability 7.3%, DT40 TDP1 no CPT -26.7%, HT1080 IDH1KD tx -14.9% and HT1080-NT tox 5.2%.
Screening COc1ccc(N2CCc3c(C)nc4c(OC)cc(OC)cc4c32)c(OC)c1 returned DT40 TDP1 CPT 6.51µM*, TGFb inhibitor 0.0%, HepG2 viability -24.5%, DT40 TDP1 no CPT 5.17µM*, HT1080 IDH1KD tx inconclusive and HT1080-NT tox inconclusive.
For Cc1ccc(C)c(OCCC(=O)OCC(=O)Nc2cccnc2Cl)c1 the results were DT40 TDP1 CPT 14.6µM*, TGFb inhibitor 4.5%, HepG2 viability -11.2%, DT40 TDP1 no CPT inconclusive, HT1080 IDH1KD tx -6.2% and HT1080-NT tox -2.2%.
For Cc1cc(Nc2cccc(Cl)c2)nc2ccc(NC(=O)Cc3c(F)cccc3Cl)cc12 the results were DT40 TDP1 CPT 13µM*, TGFb inhibitor 20.2%, HepG2 viability -39.6% and DT40 TDP1 no CPT 7.31µM*.
For COc1ccc(OC)c(CCNC(=O)CS(=O)(=O)Cc2nc(-c3cccc(Cl)c3)oc2C)c1 the results were DT40 TDP1 CPT inconclusive, TGFb inhibitor 15.8µM*, HepG2 viability -41.9% and DT40 TDP1 no CPT inconclusive.
For O=C(O)Cn1cnc2c(OCc3ccccc3)ncnc21 the results were DT40 TDP1 CPT 1.7%, TGFb inhibitor -6.1%, HepG2 viability 0.5%, DT40 TDP1 no CPT -7.5%, HT1080 IDH1KD tx 6.8% and HT1080-NT tox 4.6%.
For CCn1cc(/C=C(\NC(=O)c2ccc(OC)c(OC)c2)C(=O)NCCCn2ccnc2)c2ccccc21 the results were DT40 TDP1 CPT -9.1%, TGFb inhibitor 6.4%, HepG2 viability -4.3% and DT40 TDP1 no CPT -21.9%.
